Shiga inhibitor = blocks Shiga toxin action in Vero cells; 290,000 compounds, 9.2% hits; Vero cells, Shiga toxin protein synthesis inhibition reporter; inhibition, % at 38.7 µM; in the data active = inhibition mostly above about 28%, no sharp cut-off; inactive = mostly below about 43%; note: 0% is about no effect
FMDV inh = antivirals against foot and mouth disease virus; FMDV antiviral cell-based qHTS; Potency, µM (top dose mostly 57.9 µM), inactives show top-dose activity change, negative = inhibition, most hits filed as inhibitors; 410,000 compounds, 1.2% hits; AID 1159524; calls by dose curve; tested in HEK293T cells; note: read-out not given here; potency is the fitted concentration of half-maximal effect; % is set by controls: 0 for no effect and ±100 for the full control effect; nearly all actives have a fitted effect of over 45% in size
HCV inhibitor = blocks hepatitis C virus; Huh7.5.1 HCVcc-Cre infection, luciferase reporter, 44 h; Potency, µM (series often up to 41.8 µM), without a hit: at the highest dose activity change, negative = inhibition, actives largely listed as inhibitors; 340,000 compounds, 3.4% hits; active = well fitted inhibition curve with a large enough effect; inconclusive = small, poorly fitted or top-dose-only effect, or another doubt; inactive = no such curve, though single readings can be large or run the other way; note: potency is the fitted concentration of half-maximal effect; % is set by controls: 0 for no effect and ±100 for the full control effect
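A cell-based infection assay in which seeded cells (1,000 per well) receive test compound after 4 h, are inoculated with HCVcc-Cre at approximately 0.5 moi, and are incubated 44 h before luminescence detection.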
Marburg entry inh = Marburg virus entry inhibition; Marburg virus pseudotyped entry inhibition, cell reporter; Potency, µM (series often up to 37.8 µM), for inactives: at the highest dose activity change, negative = inhibition, actives largely listed as inhibitors; 300,000 compounds, 1.8% hits; AID 540276; calls by dose curve; tested in HEK293 cells; note: potency is the fitted concentration of half-maximal effect; % is set by controls: 0 for no effect and ±100 for the full control effect
Lassa entry inh = inhibitors of Lassa virus binding or cell entry; Lassa virus pseudotype entry inhibition, cell reporter; Potency, µM (doses to about 37.9 µM), for inactives: at the top dose activity change, negative = inhibition, hits mostly inhibitors; 300,000 compounds, 1.2% hits; calls by dose curve; tested in HEK293 cells; note: potency is the fitted concentration of half-maximal effect; % is set by controls: 0 for no effect and ±100 for the full control effect; nearly all actives have a fitted effect of over 50% in size
CHX counter = counter-screen for Shiga toxin inhibitors: cycloheximide protein synthesis inhibition; cell reporter, cycloheximide protein synthesis inhibition counterscreen; max response, %; 300,000 compounds, 12% hits; in the data active = max response mostly above about 13%, no sharp cut-off; inactive = mostly below about 14%; note: read at 38.3 µM for the half of the compounds with a filed dose; 0% is about no effect
* hit, by the source's call; ? = inconclusive; . = no result shown; [ ] = remark or other dose. The list is not random: actives were taken first. Their share in the collection is about 13%.

SMILES	Shiga inhibitor	FMDV inh	HCV inhibitor	Marburg entry inh	Lassa entry inh	CHX counter
CC(=O)c1ccc(N2CCN(c3ncnc4c3cnn4C)CC2)cc1	.	?	.	.	18%[46.1 µM]	.
O=P(COCCOCP(=O)(c1ccccc1)c1ccccc1)(c1ccccc1)c1ccccc1	-19	-6%	8%	0%	-28%	-3
COc1ccc(/C=C/C(=O)N(CC(C)C)C2CCS(=O)(=O)C2)cc1 (stereo not drawn)	.	14%	6%	6%[46.1 µM]	-24%	.
COc1ccc(OC)c(S(=O)(=O)Nc2cc3c(cc2C)n(C)c(=O)c(=O)n3C)c1	.	22%	.	.	1%[46.1 µM]	.
COc1cccc(/C=C/C(=O)OCC(=O)c2ccc[nH]2)c1	.	51%	.	.	.	.
CCOC(=O)Cc1nnc(NC(=O)C2CCCCC2)s1	4	5%	10%	-1%	0%	7
CCCOC(=O)/C(C)=N\NC(=O)c1ccco1	154*	-17%	0%	?	?	64*
O=C(CSc1ncccn1)NC1CCCc2ccccc21 (stereo not drawn)	2	58%	3%	-3%[46.1 µM]	-15%	7
CC(C)c1ccc(C2NC(=O)c3ccccc3O2)cc1 (stereo not drawn)	101*	35%	7%	?	8%	19*
O=Cc1cn(CCCOc2ccccc2)c2ccccc12	51*	-7%	2%	?	11%	55*
CCc1cc(C(=O)Nc2nc(-c3ccccn3)cs2)sc1C	.	5%	?	.	.	.
Cc1cc(Cl)ccc1NC(=O)c1ccc2c(c1)OCO2	77*	0%	-15%	?	?	26*
COc1cccc(CNC(=O)CCCn2ccc3cc(S(=O)(=O)N4CCCC4)ccc32)c1	-3	-14%	?	?	?	-1
COc1ccc(CCN2CCCn3c2nc2c3c(=O)n(CC(C)C)c(=O)n2C)cc1OC	-6	?	10µM*	.	.	-7
O=C(Nc1ccc(F)cc1F)c1ccc(-n2cccn2)nc1	18	-7%	-20%	?	0%	16*
COc1ccccc1NC(=O)C1=C(C)Nc2nc(SCc3ccccc3F)nn2C1c1ccncc1 (stereo not drawn)	.	-11%	.	?	-14%[46.1 µM]	.
CC(C)n1cc2c(c1-c1ccccc1Cl)c(=O)n(C)c(=O)n2C	.	-30%	.	-10%[46.1 µM]	-9%[46.1 µM]	.
O=C(NNC1=C(C(=O)C(F)(F)F)CCC1)c1cccc(Cl)c1	85*	-31%	?	-23%	-22%	28*
C#CCOCCOCCOCCNc1nc(N2CCN(C(=O)CCCCCCCCCCNC(=O)Cn3cc(CCCCCN)nn3)CC2)nc(N2CCN(C(=O)CCCCCCCCCCNC(=O)[C@@H]([C@H](C)O)n3cc(C)nn3)CC2)n1	.	-24%	-9%	.	.	.
CC1CCN(CC(C)OC(=O)c2ccc3c(c2)OCCO3)CC1 (stereo not drawn)	28	30%	1%	.	.	23*
COc1ccc(OC)c(NC(=O)Nc2ccc3c(c2)CCC3)c1	28*	10%	?	.	.	19*
COc1ccccc1NC(=O)CN1CCN(CC(=O)Nc2ccc(F)cc2)CC1	-5	-12%	?	-19%	2%	-3
CC(=O)N1c2ccc(S(=O)(=O)N3CCC(C(=O)Nc4ccccn4)CC3)cc2CC1C (stereo not drawn)	13	-28%	?	.	.	-4
CC(NC(=O)c1ccco1)C(c1cccs1)N1CCN(c2ccc(F)cc2)CC1 (stereo not drawn)	-3	.	10µM*	?	?	1
CC(C)(C)Cc1nnc(NC(=O)c2ccc3c(c2)OCO3)s1	48*	23%	9%	12%[46.1 µM]	13%	44*
SMILES	Shiga inhibitor	FMDV inh	HCV inhibitor	Marburg entry inh	Lassa entry inh	CHX counter
COc1ccccc1-c1coc2cc(OC(=O)N3CCOCC3)ccc2c1=O	101*	49%	0%	.	.	48*
Cc1ccccc1S(=O)(=O)NC(=O)C1(C)CCN1C(=O)CCc1ccccc1 (stereo not drawn)	.	14%	.	.	.	.
O=C(Cn1ccc2ccccc2c1=O)NCCC(=O)N1CCCCC1	-12	-9%	14%	0%[46.1 µM]	-3%[46.1 µM]	-3
CCOC(=O)c1c(C)[nH]c(C(=O)OCC(=O)NC(C)(C)C)c1C	10	-26%	14µM*	-6%[46.1 µM]	?	23*
CCOC(=O)c1ccc(N=C2C(=S)N(c3ccc(C(=O)OCC)cc3)C(=N)N2/N=C/c2ccccc2)cc1	33*	-5%	?	30%	-5%	12
COc1ccc(OC)c2sc(N(CCN(C)C)C(=O)/C=C/c3cccs3)nc12	-22	-20%	?	?	?	-17
O=C(Cc1ccccc1)Nc1ccc(NC(=O)c2ccccc2)nc1	174*	92%	-25%	?	5%	38*
Cc1cc(C)nc(S/C=C/C(=O)c2ccc(F)cc2)n1	68*	.	.	.	.	37*
Cc1cc(C)nc(N/N=C/c2cccc([N+](=O)[O-])c2)n1	29	2%	-12%	?	-4%[46.1 µM]	12
O=C(NC(NC1CCS(=O)(=O)C1)C(=O)c1ccccc1)c1ccc(Cl)cc1 (stereo not drawn)	8	.	-3%	0%	-1%	-3
c1ccc2oc(Cc3ccc(Cc4nc5ccccc5o4)cc3)nc2c1	14	?	?	?	?	-3
Cc1cc(=O)[nH]c(SCc2nc3ccccc3c(=O)n2-c2ccccc2C)n1	-9	-30%	5%	0%[46.1 µM]	6%	-3
O=C(N/N=C/c1ccccc1[N+](=O)[O-])C(=O)N1CCCC1	52*	93%	8%	1%[46.1 µM]	6%	20*
O=C(O)c1ccccc1C(=O)NCC(O)COc1ccc(Cl)cc1 (stereo not drawn)	55*	21%	?	30%[46.1 µM]	14%	38*
CCOC(=O)C1(Cc2cccc(OC)c2)CCCN(C(=O)CNC(C)=O)C1 (stereo not drawn)	.	0%	9%	?	23%[46.1 µM]	38*
C#CCOc1nc(Nc2cccc([N+](=O)[O-])c2)nc(OCC#C)n1	-22	-23%	?	?	?	-3
O=C(Nc1ccccc1C(F)(F)F)c1cc2ccccc2o1	.	62%	-19%	.	.	32*
C=C(C)CSCc1nc2ccccc2[nH]1	54	10%	9%	-1%[46.1 µM]	22%	37*
CC1CCN(C(=O)CN2C(=O)c3ccccc3S2(=O)=O)CC1	21	49%	-1%	?	7.9µM*	1
O=C(NC1CCCCC1)c1n[nH]c2c1CCCCC2	.	14µM*	8%	.	.	.
O=C(NCc1ccccc1)NC1(C(=O)Nc2ccc3c(c2)OCCO3)CCCCC1	71*	-14%	-27%	?	-6%	30*
Cc1c(Cl)cccc1NC(=O)CCCCCN1C(=O)CCC1=O	2	14%	13%	7%	-2%	-2
O=C(c1cc2cc([N+](=O)[O-])ccc2s1)N1CCCCC1	35	43%	4%	.	.	28*
COc1cc(C(=O)NCCN2C(=O)S/C(=C\c3cccs3)C2=O)cc(OC)c1OC	22	28%	?	-21%[46.1 µM]	-25%	11
CCCC(=O)Nc1ccc(C(=O)Nc2cccc(OC)c2)cc1	68*	46%	-22%	13%	0%	47*
SMILES	Shiga inhibitor	FMDV inh	HCV inhibitor	Marburg entry inh	Lassa entry inh	CHX counter
O=C(NC(=S)Nc1ccc2[nH]c(=O)[nH]c2c1)c1ccccc1F	25	-14%	-4%	5%[46.1 µM]	-4%[46.1 µM]	15
Cc1ccc(/C=N/NC(=O)c2ccc3ccccc3c2)s1	47*	30%	-27%	.	.	28*
Cn1cc(SCC(=O)Nc2nccs2)c2ccccc21	83*	40%	3%	.	.	40*
O=C(O)c1ccc(NC(=O)c2cc3ccccc3o2)cc1	47	55%	1%	.	14%[46.1 µM]	21*
Cc1ccc(CC(=O)O/N=C(\N)c2ccncc2)cc1	60	0%	3%	.	.	30*
Cc1ccc(NS(=O)(=O)c2cccc(C(=O)N/N=C/c3c(C)nn(-c4ccccc4)c3N3CCCC3)c2)c(C)c1	-6	-17%	13µM*	-44%	?	6

Source: PubChem
